MITF inh – MITF inhibitors, primary screen, biochemical, AlphaScreen, human. AlphaScreen MITF homodimerization, bead proximity signal. inhibition, % at 2.6 µM. 650,000 tested, 0.91% active. AID 1259374, 2018; in the data active = inhibition above about 50%
FBW7 activator – FBW7 E3 ligase activators, primary screen, biochemical, AlphaScreen, human. 650,000 tested, 0.13% active. AID 1259310, 2017. F-box/WD repeat-containing protein 7 (Homo sapiens), Q969H0. normalized activity (activation), % at 26.1 µM. AlphaScreen FBW7–phospho-cyclin E peptide binding, activator screen; in the data active = normalized activity above about 1.9%;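 note: purified mutant Fbw7 with reduced substrate affinity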
Target sequence (Q969H0 whole entry, looked up): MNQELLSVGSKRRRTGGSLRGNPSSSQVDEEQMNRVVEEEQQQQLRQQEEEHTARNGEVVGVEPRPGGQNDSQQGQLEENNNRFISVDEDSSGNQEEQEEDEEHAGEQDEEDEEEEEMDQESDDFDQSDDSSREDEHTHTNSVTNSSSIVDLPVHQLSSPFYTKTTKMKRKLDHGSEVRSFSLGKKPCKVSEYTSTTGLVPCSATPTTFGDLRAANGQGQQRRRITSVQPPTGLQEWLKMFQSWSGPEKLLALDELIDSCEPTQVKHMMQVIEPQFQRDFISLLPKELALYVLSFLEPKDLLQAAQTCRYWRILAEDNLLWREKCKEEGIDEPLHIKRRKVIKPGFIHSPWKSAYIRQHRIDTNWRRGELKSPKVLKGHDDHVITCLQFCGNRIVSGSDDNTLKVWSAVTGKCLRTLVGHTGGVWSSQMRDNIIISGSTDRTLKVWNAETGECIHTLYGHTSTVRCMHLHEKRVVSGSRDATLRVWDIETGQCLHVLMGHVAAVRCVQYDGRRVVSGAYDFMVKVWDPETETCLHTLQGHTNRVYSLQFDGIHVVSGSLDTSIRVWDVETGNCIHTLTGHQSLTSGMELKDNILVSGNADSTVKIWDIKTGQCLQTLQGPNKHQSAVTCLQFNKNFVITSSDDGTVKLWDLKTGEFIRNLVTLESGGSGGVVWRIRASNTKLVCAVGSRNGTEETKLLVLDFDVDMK
GPR151 ag – activators of human GPR151, primary screen, cell-based, PathHunter beta-arrestin, luminescence; G-protein coupled receptor 151 (Homo sapiens), Q8TDV0; 650,000 tested, 1% active; activation, % at 11.2 µM; PathHunter beta-arrestin GPR151 cells; in the data active = activation above about 4.9%
TEAD-YAP block – TEAD-YAP interaction inhibition, primary screen, TEAD-YAP interaction inhibitor project, luminescence, HEK-TIYL cells. TEAD-Gal4/YAP UAS-luciferase luminescence. inhibition, % at 9.12 µM. 640,000 tested, 1.4% active; in the data active = inhibition above about 32%
Hits are given with their value; n = inactive. An excerpt weighted towards active compounds, which were near 3.5% of everything screened.

SMILES | MITF inh | FBW7 activator | GPR151 ag | TEAD-YAP block
COC(=O)c1ccc(Nc2cc(C)nc3cc(Cl)ccc23)cc1 | n | n | n | 49
CCCCNc1nc(SCC(=O)Nc2ccc(OCC)cc2)nc2ccccc12 | n | n | n | n
CCOC(=O)c1cccc(C(=O)Nc2ccccc2C(=O)OC)n1 | n | n | n | n
COc1ccc2oc(-c3ccccc3Cl)cc(=O)c2c1 | n | 2.6 | n | 49
COc1ccc(C(=O)CSc2nc3scc(-c4ccccc4)c3c(=O)n2-c2ccccc2)cc1OC | n | 1.9 | n | n
Cc1ccc(-c2c(C)sc(N)c2C(=O)O)cc1 | n | n | n | n
CC(C)n1c(Nc2ccc(-n3ccnc3)cc2)nc2c(Nc3ccc4c(c3)OCO4)ncnc21 | n | n | n | n
O=C(CSc1ncn[nH]1)Nc1ccc(-c2nc3ccccc3s2)cc1 | n | n | n | 53
COc1ccc(Nc2cc(C)nc3ccc(OC)cc23)cc1 | n | n | n | n
CC1(C)CC(=O)C2=C(C1)Nc1ccccc1NC2c1ccc(-c2ccccc2)cc1 (stereo unspecified) | n | n | n | n
COc1cccc(/C=N\Nc2ncc(F)c(N3CCOCC3)n2)c1O | 86 | n | n | 41
COCC(C)N1CCC(Oc2cccc(C(=O)NCc3ccccc3)c2)CC1 (stereo unspecified) | n | n | n | n
COc1ccc(C(=O)Nc2cc(C(=O)N3CCc4ccccc4C3)ccc2N2CC3CC(C2)c2cccc(=O)n2C3)cc1 (stereo unspecified) | n | n | n | n
COc1ccc(S(=O)(=O)NCCNc2nc(C)cc(N(C)C)n2)c(OC)c1 | n | n | n | 32
Cc1ccc(Cn2cnc([N+](=O)[O-])n2)cc1 | n | n | n | n
O=C(CCc1ccccc1)NC(=S)Nc1cccc(S(=O)(=O)N2CCCC2)c1 | n | n | n | 47
Cc1ccc(N2Cc3ccccc3C2)cc1 | n | n | n | n
C=CCn1c(SCC(=O)Nc2ccccc2)nnc1-c1ccccc1O | n | n | n | 33
CN(C)c1ccc(/C=C/c2ccc(-c3ccccc3)cc2)cc1 | n | n | n | n
CN(C1=C(Cl)C(=O)N(c2ccc(I)cc2)C1=O)c1ccccc1 | n | n | n | 56
N#C/C(=C\c1ccco1)C(=O)Nc1ccccc1F | n | 2.1 | n | n
OC(COc1cccc2ccccc12)Cn1cnc2ccccc21 (stereo unspecified) | n | n | n | n
COc1ccc(N(/C=C2\Sc3ccccc3C2=O)C(=O)c2ccco2)cc1 | n | n | n | n
CCOc1ccc(C2C(C#N)=C(N)N(c3ccc(OC)cc3)C3=C2C(=O)CC(C)(C)C3)cc1 (stereo unspecified) | n | n | n | 46.6
CCOC(=O)/C(C#N)=N/Nc1ccc2c(c1)OCCO2 | n | n | n | n
SMILES | MITF inh | FBW7 activator | GPR151 ag | TEAD-YAP block
COc1ccc(CCNC(=O)CSc2cn(CCNC(=O)c3ccc(F)cc3)c3ccccc23)cc1OC | n | n | n | n
Clc1ccc(CSc2nn3cnnc3s2)cc1 | n | n | n | 53
CCCCOc1ccccc1/C=C1/C(=O)ON=C1c1ccccc1 | 68 | n | n | n
CC(=O)c1cccc(NC(=O)NCc2nc3nc(C)cc(C)n3n2)c1 | n | n | n | n
COCCCNC(=O)/C(C#N)=C/c1cn(Cc2ccccc2)c2ccccc12 | n | n | n | 44
COc1cc(C2C(C#N)=C(N)N(c3ccc(C)cc3)C3=C2C(=O)CC(C)(C)C3)cc(OC)c1OC (stereo unspecified) | n | n | n | 54
COc1cccc(CNC(=O)c2cc3oc4ccccc4c3n2C)c1OC | n | n | n | 36
O=C(Nc1ccc(S(=O)(=O)NCCc2ccccc2)cc1)c1ccc([N+](=O)[O-])cc1 | n | n | n | 32
COc1cc(Nc2nc(Nc3ccc(N4CCOCC4)cc3)c3[nH]cnc3n2)cc(OC)c1OC | n | n | n | 64
CCN(CC(=O)NCc1cccs1)C(=O)[C@@H]1CCCN1C(=O)c1cccs1 | n | n | n | n
CC(=O)c1ccc(NC(=O)Nc2ccc(S(=O)(=O)N3CCCC3)cc2)cc1 | n | n | n | n
CC(C)(C)C(=O)Nc1ccc(NC(=O)c2cccs2)nc1 | n | n | n | 94.0
O=C(COc1ccccc1-c1ccccc1)N/N=C/c1cccnc1 | n | n | n | 47.3
Cn1cc(CN2CCN(Cc3nccn3C)CC2)c(-c2ccc3c(c2)OCCO3)n1 | n | n | n | n
O=C1CCCN1CCn1cnc2c(NCc3ccccc3)nc(NCc3cccnc3)nc21 | n | n | n | n
COC(=O)c1ccc(COC(=O)c2ccncc2)o1 | n | n | n | n
COc1ccc(-c2ocnc2C(=O)NCCN2CCCCCC2)cc1OC | n | n | n | n
COc1cc(/C=C/C(=O)Nc2ccc3nc(N4CCN(c5ncccn5)CC4)cc(C)c3c2)cc(OC)c1OC | n | n | n | 42.2
CCc1ccc2oc(-c3cc(N)ccc3Cl)nc2c1 | n | n | n | n
O=C(CCl)N(C1CCCCC1)C1CCS(=O)(=O)C1 (stereo unspecified) | n | n | n | 70.1
Cc1ccc(-c2nc(Nc3ccccc3)s[n+]2CS(=O)(=O)c2ccccc2)cc1 | n | n | n | 66.3
Cc1cc(C(=O)N2CCC(Oc3ccc(C(=O)NCCc4ccccc4)cc3)CC2)no1 | n | n | n | n
O=C(COc1ccc(Cl)cc1)N(Cc1cccs1)C1CCS(=O)(=O)C1 (stereo unspecified) | n | n | n | n
COCCCNC(=O)c1cccn2c(=O)c3cc4ccccc4cc3nc12 | n | n | n | 36
CCOC(=O)c1c(C)oc2c1c1c(c3ccccc32)OCN(C(C)c2ccccc2)C1 (stereo unspecified) | n | n | n | n
SMILES | MITF inh | FBW7 activator | GPR151 ag | TEAD-YAP block
Cc1nc2sccn2c1-c1csc(Nc2ccccc2)n1 | n | n | n | n
Fc1ccc(CN2CCN(C3CCN(Cc4ccccc4)CC3)CC2)cc1 | n | n | n | n
NNC(=O)/C(=C/c1cccs1)NC(=O)c1ccccc1Cl | n | n | n | 42
Cc1ccc(C(=O)Nc2ccc(Cl)cc2)cc1S(=O)(=O)N1CCOCC1 | n | n | n | n
CCn1c2ccccc2c2cnc(N=CN(C)C)c(C#N)c21 | n | n | n | 42
C=CCSC(=C(C#N)C#N)c1cc2c([nH]1)CCCC2 | n | n | n | 50.6
Cc1ccc2nc(NC(=O)CSCC(=O)OCC(=O)c3ccccc3)sc2c1 | n | n | n | 68
O=C(CCCSc1ccc(Cl)cc1)Nc1nc(-c2ccccn2)cs1 | n | n | n | 39
COc1ccc(N2C(=O)C3CCCN3C2c2cc(OC)ccc2OC)cc1 (stereo unspecified) | n | n | n | n
CCCCCCOc1ccc(C(=O)Nc2nc3ccccc3s2)cc1 | n | n | n | n
NC(=O)c1ccc(-c2nc(C(=O)Nc3ccc(N4CCOCC4)cc3)cs2)cc1 | n | n | n | n

Screening data (PubChem BioAssay)
